About 83,000 compounds went through this panel and 20% of them were active in at least one assay; those are over-represented in the sample as a whole.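 Single-concentration screen, 48 h exposure, 96-well plates. Endpoint: percent growth. Below 10 = active.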 Unmarked numbers belong to inactive results. Activity calls are given as the source filed them.
Assays:
Experiment in all cases: NCI-60 one-dose screen, 48 h (100 = growth as untreated, 0 = no growth, -100 = all killed)
Settings in all cases: 10 µM unless noted
[1] = test system: NCI-H23 lung
[2] = test system: NCI-H226 lung
[3] = test system: NCI-H322M lung
[4] = test system: HOP-62 NSCLC
[5] = test system: NCI-H460 lung
[6] = test system: HOP-92 NSCLC
[7] = test system: NCI-H522 lung
[8] = test system: A549/ATCC NSCLC
[9] = test system: 786-0 renal
[10] = test system: COLO 205 colon
[11] = test system: DU-145 prostate
[12] = test system: K-562 leukemia
[13] = test system: MALME-3M melanoma
[14] = test system: MDA-MB-231 breast
[15] = test system: RXF 393 renal
[16] = test system: SF-268 CNS
[17] = test system: SF-295 CNS
[18] = test system: SF-539 CNS
[19] = test system: UACC-257 melanoma
[20] = test system: M14 melanoma

| SMILES | growth [1] | growth [2] | growth [3] | growth [4] | growth [5] | growth [6] | growth [7] | growth [8] | growth [9] | growth [10] | growth [11] | growth [12] | growth [13] | growth [14] | growth [15] | growth [16] | growth [17] | growth [18] | growth [19] | growth [20] |
| --- | --- | --- | --- | --- | --- | --- | --- | --- | --- | --- | --- | --- | --- | --- | --- | --- | --- | --- | --- | --- |
| C=CC1=C(C)C2=NC1=CC1=NC(=CC3=C(C)C4=C(O)C(C(=O)O)C(=C5NC(=C2)C(C)C5CCC(=O)O)C4=N3)C(CC)=C1C (stereo not given) | 107% | 97.5% | 112% | 121% | 107% | 108% | 116% | 94.6% | 113% | 114% | 113% | 106% | 125% | 121% | 125% | 107% | 116% | 106% | 115% | 104% |
| Cc1ccc2c(c1)C(C)Cc1c(Cl)ncnc1N2C (stereo not given) | 20.7% | -7.14% (active) | 32.3% | 17.5% | 30.6% | 28.9% | 69% | 16.4% | 1.48% (active) | -56.1% (active) | 79.8% | 30.9% | 14.6% | -31.9% (active) | 4.04% (active) | 22.6% | 18.4% | 29% | 20.1% | 15.1% |
| CN(C)c1ccc(-c2ccc(-c3ccc(C(=N)N)cc3)s2)cc1 | -46.4% (active) | 87.4% | 40.2% | -33.2% (active) | -71.1% (active) | 24.5% | -50.3% (active) | -72.7% (active) | -63.9% (active) | -66.6% (active) | -88.4% (active) | -4.45% (active) | 88.1% | -29.6% (active) | 54.3% | 82.9% | 102% | 89.9% | 104% | 99.8% |
| c1ccc2c(c1)CN(CCCN1CCOCC1)C2 | 99.6% | 96.2% | 99.7% | 103% | 103% | 126% | 98.3% | 96.8% | 102% | 108% | 107% | 104% | 99.7% | 107% | 117% | 103% | 97.9% | 98.9% | 93.9% | 97% |
| O=C1CC(c2ccccc2)Cc2nc3ccc(Br)cc3cc21 (stereo not given) | 39.6% | 24.1% | 35.9% | 40.4% | 4.63% (active) | 40.1% | -3.56% (active) | 23.8% | 41.2% | -36.3% (active) | -3.21% (active) | 6.14% (active) | 38.8% | 13.2% | 28.4% | 46.7% | 17.2% | 1.6% (active) | 69.2% | 10.2% |
| CS(=O)(=O)c1cccnn1 | 95.8% | 97.4% | 99.7% | 103% | 101% | 75.5% | 82% | 104% | 97.2% | 131% | 97.6% | 84.3% | 88.8% | 102% | 102% | 98.8% | 112% | 82% | 108% | 103% |
| O=C(NNc1ccc(-c2ccccc2)nn1)c1ccc(F)cc1 | 104% | 98.7% | 94.3% | 106% | 99.1% | 91.5% | 95.2% | 98.4% | 78% | 112% | 88.9% | 98.5% | 109% | 94.5% | 82.1% | 88.8% | 95.3% | 93.4% | 108% | 99.9% |
| CCOC(=O)c1nn(C2CCCCO2)c2ccc(NS(=O)(=O)c3ccc(C)cc3)cc12 (stereo not given) | 100% | 102% | 104% | 101% | 99.4% | 96.4% | 98% | 95.1% | 94.4% | 121% | 106% | 82.8% | 102% | 94.2% | 119% | 96.2% | 99.7% | 105% | 97% | 101% |
| C#CCNC(=O)CC[C@@H](C)[C@H]1CC[C@H]2[C@@H]3CC[C@@H]4CC(=O)CC[C@]4(C)[C@H]3CC[C@]12C | -27.5% [100 µM] (active) | -63.7% [100 µM] (active) | -5.44% [100 µM] (active) | -56.3% [100 µM] (active) | -55.5% [100 µM] (active) | -71.6% [100 µM] (active) | -63.8% [100 µM] (active) | 6.94% [100 µM] (active) | -71.9% [100 µM] (active) | -70.9% [100 µM] (active) | -38.1% [100 µM] (active) | 4.55% [100 µM] (active) | -82.2% [100 µM] (active) | -78% [100 µM] (active) | -76.1% [100 µM] (active) | -20.4% [100 µM] (active) | -51.3% [100 µM] (active) | -82.6% [100 µM] (active) | -0.129% [100 µM] (active) | -22.4% [100 µM] (active) |
| Cc1ccc(S(=O)(=O)Oc2ccc(Br)cc2Br)cc1 | 88% | 85.5% | 91.2% | 76.6% | 97.2% | 82.3% | 82.1% | 64% | 86.6% | 63.9% | 78.1% | 18.5% | 92% | 85% | 87.9% | 76.5% | 69.3% | 81.6% | 81.4% | 78.8% |
| C#C[C@]1(O)CC[C@H]2[C@@H]3CC=C4c5nc(N)sc5CC[C@]4(C)[C@H]3CC[C@@]21C | 78% | 83.8% | 79.7% | 62.5% | 86.9% | 62.2% | 56.6% | 65.9% | -0.771% (active) | 80.5% | 71.2% | 29.7% | 42.1% | 45.4% | -22.4% (active) | 62.8% | -43.6% (active) | -32% (active) | 72.8% | 81.1% |
| CCOc1ccc(S(=O)(=O)Nc2ccc3c(c2)N(S(=O)(=O)CC)CCC3)cc1 | 87.5% | 87% | 86.8% | 69.9% | 52.6% | 86.1% | 68.4% | 84.3% | 96% | 62.6% | 89.6% | 71.6% | 100% | 88.7% | 86.2% | 74.1% | 59.2% | 61.6% | 85.4% | 107% |
| COc1ccc(/C=C2\N=C(Nc3ccccc3)N(NC(=O)c3ccccn3)C2=O)cc1 | 101% | 98.1% | 106% | 107% | 99.7% | 95.8% | 90% | 99.1% | 96.4% | 115% | 109% | 81.1% | 105% | 94.6% | 95.8% | 101% | 98.2% | 98.3% | 108% | 101% |
| Fc1cc2[nH]ncc2c2c3c(c(-c4cn[nH]c4)nc12)CCCC3 | -14.5% (active) | 1.53% (active) | 2.77% (active) | -10.6% (active) | 1.29% (active) | -7.43% (active) | -9.92% (active) | 1.75% (active) | 12.1% | -43.8% (active) | 7.37% (active) | 15.4% | -14.8% (active) | 3.56% (active) | -56% (active) | 3.1% (active) | 9.21% (active) | -30.7% (active) | -22.2% (active) | 1.03% (active) |
| NC(=S)Cc1ccccc1 | 102% | 96.8% | 98.3% | 98.1% | 106% | 108% | 92% | 99.7% | 99.6% | 108% | 104% | 97.1% | 92.7% | 101% | 116% | 99.8% | 91.9% | 95.5% | 103% | 98.6% |

Source: PubChem BioAssay (NCI)
